In PubChem BioAssay AID1159580 (chemical genetic matrix, 2015):
Hit rate of the full screen: of about 5,500 compounds, about 2,000 (36%) were called active. Another 18% or so got no clear call; they are omitted. Cut-off read from the data, not from the text of the source: active = normalized growth mostly below about 0.91 (no sharp cut-off); inconclusive = no clear call, values can overlap the other calls; inactive = mostly above about 0.92. This is one part of the list.

Assay: chemical genetic growth profiling, strain panel (AID 1159580);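 note: tested at 20 µM; growth read once vehicle control cultures reached saturation at 30 °C; 1 = growth at the plate median or of vehicle wells; lower values mean less growth of the strain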
Details: S. cerevisiae deletion strains, growth OD

Measured: normalized growth

CC(=O)OC/C=C(\C)CC/C=C(\C)CC/C=C(\C)CC/C=C(\C)CC/C=C(\C)CC/C=C(\C)CC/C=C(\C)CC/C=C(\C)CCC=C(C)C
inactive: locus YAL021C, strain ccr4, active compounds read low 0.991 | locus YAL026C, strain drs2, active compounds read low 0.973 | locus YAL030W, strain snc1, active compounds read low 0.977 | locus YBL061C, strain skt5, active compounds read low 0.981 | locus YBR009C, strain hhf1, active compounds read low 0.98 | locus YBR023C, strain chs3, active compounds read low 0.991 | locus YBR171W, strain sec66, active compounds read low 0.98 | locus YBR231C, strain swc5, active compounds read low 0.992 | locus YBR279W, strain paf1, active compounds read low 0.987 | locus YCL011C, strain gbp2, active compounds read low 0.959 | locus YCL016C, strain dcc1, active compounds read low 0.981 | locus YCL061C, strain MRC1, active compounds read low 0.997 | locus YCL069W, strain vba3, active compounds read low 1 | locus YCR088W, strain abp1, active compounds read low 0.995 | locus YDL005C, strain med2, active compounds read low 0.976 | locus YDL040C, strain nat1, active compounds read low 0.998 | locus YDR001C, strain nth1, active compounds read low 0.966 | locus YDR069C, strain doa4, active compounds read low 0.978 | locus YDR137W, strain rgp1, active compounds read low 0.984 | locus YDR159W, strain sac3, active compounds read low 1.02 | locus YDR195W, strain ref2 0.984 | locus YDR297W, strain sur2, active compounds read low 0.993 | locus YDR334W, strain swr1, active compounds read low 0.943 | locus YDR335W, strain msn5, active compounds read low 0.982 | locus YDR392W, strain spt3, active compounds read low 0.976 | locus YEL003W, strain gim4, active compounds read low 0.98 | locus YEL037C, strain rad23, active compounds read low 0.976 | locus YEL061C, strain CIN8 (second series), active compounds read low 0.973 | locus YER015W, strain faa2, active compounds read low 0.971 | locus YER016W, strain bim1, active compounds read low 0.99 | locus YER111C, strain swi4, active compounds read low 0.984 | locus YER155C, strain BEM2 (second series), active compounds read low 1 | locus YFR010W, strain ubp6, active compounds read low 0.967 | locus YGL167C, strain pmr1, active compounds read low 0.981 | locus YGL173C, strain kem1, active compounds read low 0.974 | locus YGL227W, strain vid30, active compounds read low 0.987 | locus YGL240W, strain doc1, active compounds read low 1.01 | locus YGL253W, strain hxk2, active compounds read low 0.964 | locus YHR013C, strain ard1, active compounds read low 0.969 | locus YHR027C, strain rpn1, active compounds read low 0.974 | locus YHR030C, strain SLT2, active compounds read low 1.04 | locus YHR079C, strain IRE1, active compounds read low 1.04 | locus YHR142W, strain chs7, active compounds read low 0.917 | locus YJL092W, strain hpr5, active compounds read low 0.985 | locus YJL095W, strain BCK1 (second series), active compounds read low 0.987 | locus YJL095W, strain BCK1, active compounds read low 1.02 | locus YJL115W, strain asf1, active compounds read low 0.951 | locus YJL129C, strain trk1, active compounds read low 0.931 | locus YJL154C, strain vps35, active compounds read low 0.971 | locus YJL164C, strain tpk1, active compounds read low 0.976 | locus YJL166W, strain qcr8, active compounds read low 0.99 | locus YJL187C, strain SWE1, active compounds read low 0.986 | locus YJR066W, strain TOR1, active compounds read low 1.01 | locus YKL160W, strain elf1, active compounds read low 0.98 | locus YKR026C, strain gcn3, active compounds read low 0.988 | locus YKR091W, strain srl3, active compounds read low 0.984 | locus YLL001W, strain dnm1, active compounds read low 0.968 | locus YLL026W, active compounds read low 0.974 | locus YLL041C, strain sdh2, active compounds read low 0.991 | locus YLR027C, strain aat2, active compounds read low 0.997 | locus YLR113W, strain HOG1, active compounds read low 0.991 | locus YLR221C, strain rsa3, active compounds read low 0.942 | locus YLR258W, strain gsy2, active compounds read low 0.997 | locus YLR262C, strain YPT6 (second series), active compounds read low 0.996 | locus YLR320W, strain mms22, active compounds read low 0.991 | locus YLR342W, strain FKS1, active compounds read low 0.99 | locus YLR357W, strain rsc2, active compounds read low 0.987 | locus YLR370C, strain arc18, active compounds read low 0.994 | locus YLR384C, strain iki3, active compounds read low 0.985 | locus YML120C, strain ndi1, active compounds read low 0.977 | locus YMR058W, strain fet3, active compounds read low 0.984 | locus YMR125W, strain sto1, active compounds read low 0.939 | locus YMR129W, active compounds read low 0.982 | locus YMR205C, strain PFK2, active compounds read low 0.958 | locus YMR231W, strain pep5, active compounds read low 0.989 | locus YNL071W, strain lat1, active compounds read low 0.987 | locus YNL183C, strain NPR1, active compounds read low 1.01 | locus YNL209W, strain ssb2, active compounds read low 1 | locus YNL248C, strain rpa49, active compounds read low 0.964 | locus YNL322C, strain KRE1 (second series), active compounds read low 0.97 | locus YNR049C, strain mso1, active compounds read low 0.975 | locus YOR001W, strain rrp6, active compounds read low 1 | locus YOR070C, strain gyp1, active compounds read low 0.984 | locus YOR080W, strain dia2, active compounds read low 0.978 | locus YOR083W, strain WHI5, active compounds read low 0.97 | locus YOR106W, strain vam3, active compounds read low 0.909 | locus YOR231W, strain MKK1, active compounds read low 1.02 | locus YOR265W, strain rbl2, active compounds read low 0.996 | locus YOR270C, strain vph1, active compounds read low 0.879 | locus YOR290C, strain snf2, active compounds read low 0.941 | locus YPL051W, strain arl3, active compounds read low 1 | locus YPL078C, strain atp4, active compounds read low 0.977 | locus YPL106C, strain sse1, active compounds read low 0.997 | locus YPL240C, strain hsp82, active compounds read low 0.968 | locus YPL256C, strain CLN2, active compounds read low 1.02

CC(C)=CCC/C(C)=C/CC/C(C)=C/CSc1ccccc1C(=O)O
inactive: locus YAL013W, strain DEP1, active compounds read low 0.944 | locus YAL040C, strain CLN3, active compounds read low 1.04 | locus YDR363W, strain ESC2, active compounds read low 0.896 | locus YER002W, strain NOP16, active compounds read low 0.958 | locus YGR078C, strain PAC10, active compounds read low 0.928 | locus YNL175C, strain NOP13, active compounds read low 0.956 | locus YNL197C, strain WHI3, active compounds read low 0.965 | locus YNL224C, strain SQS1, active compounds read low 0.974
active: locus YCL061C, strain MRC1 (second series), active compounds read low 0.938 | locus YGR229C, strain SMI1, active compounds read low 0.742 | locus YOR083W, strain WHI5 (second series), active compounds read low 0.855
